According to PubChem BioAssay (EPA / NIEHS):
The source made the active and inactive calls. How the source made its calls: active means hit-call score of the fitted dose curve at least 0.9, where 1 is the maximum; inactive means score below 0.9.

Tests used:
[1] = target: Transcription factor E2F1 (Homo sapiens) (UniProt Q01094); assay: ATG_E2F_CIS: Attagene CIS-FACTORIAL HepG2 Assay for human E2F Transcription Factor 1 (AID 2282935); settings: HepG2 Attagene cis-reporter, E2F reporter RNA transcripts; actives raise or lower the signal
Chain of Transcription factor E2F1 (Homo sapiens) (Q01094 whole entry, looked up): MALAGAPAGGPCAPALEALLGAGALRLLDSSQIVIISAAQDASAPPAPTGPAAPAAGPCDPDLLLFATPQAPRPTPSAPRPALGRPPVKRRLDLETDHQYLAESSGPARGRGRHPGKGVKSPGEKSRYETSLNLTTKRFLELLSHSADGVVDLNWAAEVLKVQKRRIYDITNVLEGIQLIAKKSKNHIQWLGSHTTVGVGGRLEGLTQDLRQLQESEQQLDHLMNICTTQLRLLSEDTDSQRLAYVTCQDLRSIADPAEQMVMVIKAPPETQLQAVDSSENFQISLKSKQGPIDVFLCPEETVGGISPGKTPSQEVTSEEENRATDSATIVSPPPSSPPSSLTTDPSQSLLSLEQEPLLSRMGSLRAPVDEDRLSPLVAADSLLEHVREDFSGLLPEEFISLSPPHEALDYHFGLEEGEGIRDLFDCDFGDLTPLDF
Summary of the method: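 Gain or loss of reporter transcript, fitted against DMSO, reflects E2F1-driven transcription. Transiently transfected HepG2 dosed 24 h before RNA isolation. Quantified by fluorescent RT-PCR products separated by capillary electrophoresis.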

[2] = ATG_E_Box_CIS: Attagene CIS-FACTORIAL HepG2 Assay for human Enhancer Box (E-box) (AID 2282936); settings: HepG2 E-box cis-reporter transcription, actives raise or lower the signal
Summary of the method: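 E-box-driven reporter transcripts measured in transiently transfected HepG2 after 24 h exposure: RNA reverse-transcribed, PCR-amplified, fluorescently labelled, digested and resolved by capillary electrophoresis. Gain or loss relative to DMSO.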

[3] = ATG_M_61_CIS: Attagene CIS-FACTORIAL HepG2 Assay for M61 Transcription Factor (Internal Marker) (AID 2282937); settings: HepG2 Attagene CIS-FACTORIAL M61 internal marker reporter; actives raise or lower the signal
Summary of the method: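 Background-control endpoint: HepG2 cells with cis-regulated reporter constructs, 24 h exposure, reporter mRNA detected via fluorescent primer extension and capillary electrophoresis; values from bidirectional fitting with DMSO baseline.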

[4] = ATG_EGR_CIS: Attagene CIS-FACTORIAL HepG2 Assay for human Early Growth Response 1 (EGR1) (AID 2282938); settings: HepG2 Attagene CIS-FACTORIAL EGR reporter mRNA; actives raise or lower the signal
Summary of the method: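 Endpoint derived by bidirectional fitting versus DMSO vehicle. Method: cis-promoter reporter units transfected into HepG2, 24 h dosing, RNA isolation, RT-PCR with 6-FAM primer extension and HpaI digestion, then capillary electrophoresis fluorescence detection.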

[5] = ATG_M_19_CIS: Attagene CIS-FACTORIAL HepG2 Assay for M19 Transcription Factor (Internal Marker) (AID 2282939); settings: HepG2 Attagene CIS-FACTORIAL M19 internal marker reporter; actives raise or lower the signal
Summary of the method: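 Signals come from fluorescence of labelled reporter-specific PCR fragments resolved by capillary electrophoresis, following 24 h treatment of HepG2 cells transfected with cis-promoter reporter units; activity was fitted in both directions relative to DMSO.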

[6] = ATG_ERE_CIS: Attagene CIS-FACTORIAL HepG2 Assay for Estrogen Response Element (ERE) (AID 2282940); settings: HepG2 ERE cis-reporter, Attagene RNA transcript; actives raise or lower the signal
Summary of the method: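 Fluorescence of capillary-separated, FAM-labelled reporter cDNA fragments indicates reporter mRNA levels in HepG2 cells exposed to chemicals for 24 h. Transient transfection with cis-regulated units; data fitted in both directions against DMSO.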

[7] = ATG_Ets_CIS: Attagene CIS-FACTORIAL HepG2 Assay for human Erythroblast Transformation Specific (ETS) (AID 2282941); settings: HepG2 ETS cis-reporter transcription, actives raise or lower the signal
Summary of the method: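 RT-PCR/capillary electrophoresis fluorescence read-out of reporter mRNA; HepG2 transient multi-reporter transfection; 24 h compound exposure; gain or loss of signal fitted bidirectionally relative to DMSO.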

[8] = target: Hepatocyte nuclear factor 3-beta (Homo sapiens) (UniProt Q9Y261); assay: ATG_FoxA2_CIS: Attagene CIS-FACTORIAL HepG2 Assay for human Forkhead box A2 (FOXA2) (AID 2282942); settings: HepG2 cis-reporter transcription factor activity, 24 h; actives raise or lower the signal
Chain of Hepatocyte nuclear factor 3-beta (Homo sapiens) (Q9Y261 whole entry, looked up): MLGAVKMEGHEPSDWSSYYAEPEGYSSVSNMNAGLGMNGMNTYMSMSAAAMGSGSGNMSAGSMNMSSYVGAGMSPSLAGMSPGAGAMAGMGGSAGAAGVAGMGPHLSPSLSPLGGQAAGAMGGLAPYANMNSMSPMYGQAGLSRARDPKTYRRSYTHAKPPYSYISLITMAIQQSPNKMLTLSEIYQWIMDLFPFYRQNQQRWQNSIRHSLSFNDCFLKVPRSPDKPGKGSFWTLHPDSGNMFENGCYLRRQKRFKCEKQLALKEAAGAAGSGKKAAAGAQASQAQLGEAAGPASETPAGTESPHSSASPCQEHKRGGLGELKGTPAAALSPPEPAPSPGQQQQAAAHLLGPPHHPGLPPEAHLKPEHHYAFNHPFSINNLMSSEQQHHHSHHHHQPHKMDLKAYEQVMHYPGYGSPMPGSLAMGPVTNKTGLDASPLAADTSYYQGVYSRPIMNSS
Summary of the method: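 Measured: reporter mRNA induction or loss in HepG2 transiently carrying multiple cis-regulated reporter units, 24 h after dosing. Quantified by RT-PCR plus capillary electrophoresis, normalised to DMSO.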

[9] = ATG_FoxO_CIS: Attagene CIS-FACTORIAL HepG2 Assay for human Forkhead box O (FoxO) (AID 2282943); settings: HepG2 Attagene cis-reporter, FoxO element, mRNA; actives raise or lower the signal
Summary of the method: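 HepG2, transient MRTU transfection (cis element, endogenous TFs). Dose 24 h. TriZol RNA → oligo(dT) RT → PCR → 6-FAM primer extension → HpaI cut → CE. Gain/loss vs DMSO.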

[10] = ATG_GATA_CIS: Attagene CIS-FACTORIAL HepG2 Assay for human GATA Binding Protein (AID 2282944); settings: HepG2 GATA cis-element reporter, Attagene multiplex mRNA; actives raise or lower the signal
Summary of the method: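 After transfecting HepG2 cells with multiple cis-regulated reporter units, chemicals are dosed for 24 h; isolated RNA undergoes RT-PCR and fluorescent labeling before capillary electrophoresis, with activity expressed against DMSO.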

[11] = ATG_GLI_CIS: Attagene CIS-FACTORIAL HepG2 Assay for human Zinc Finger Protein GLI1 (AID 2282945); settings: HepG2, Attagene cis-factorial reporter mRNA, GLI element; actives raise or lower the signal
Summary of the method: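 Bidirectional curve fits relative to DMSO, using reporter mRNA levels from RT-PCR plus capillary electrophoresis. Cells were HepG2 transiently carrying cis-regulated reporter constructs, harvested 24 h after dosing.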

[12] = ATG_GRE_CIS: Attagene CIS-FACTORIAL HepG2 Assay for human Glucocorticoid Response Elements (GRE) (AID 2282947); settings: HepG2 GRE cis-reporter, Attagene multiplex mRNA; actives raise or lower the signal
Summary of the method: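 Reporter transcripts read by RT-PCR with capillary electrophoresis fluorescence after a 24 h chemical exposure of HepG2 cells transiently transfected with multiple cis-element reporter units. Gain or loss fitted against DMSO.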

[13] = ATG_ISRE_CIS: Attagene CIS-FACTORIAL HepG2 Assay for human Interferon Regulatory Factor 1 (IRF1) binding to an Interferon-Stimulated Response Element (ISRE) (AID 2282948); settings: HepG2 ISRE cis-reporter (Attagene), mRNA transcription readout; actives raise or lower the signal
Summary of the method: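 Read-out: fluorescent RT-PCR products resolved by capillary electrophoresis, reporting endogenous transcription factor activity via ISRE-driven reporter mRNA in transfected HepG2 cells dosed for 24 h; gain or loss fitted relative to DMSO.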

[14] = ATG_M_32_CIS: Attagene CIS-FACTORIAL HepG2 Assay for M32 Transcription Factor (Internal Marker) (AID 2282949); settings: HepG2 Attagene cis-factorial M32 reporter, mRNA; actives raise or lower the signal;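 further: background control marker of the multiplexed CIS panel rather than a real target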
Summary of the method: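 HepG2 transfectants (cis-regulated reporter transcription units) dosed 24 h. Reporter mRNA by RT-PCR plus CE, analysed as gain or loss relative to DMSO.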

[15] = ATG_M_06_CIS: Attagene CIS-FACTORIAL HepG2 Assay for M06 Transcription Factor (Internal Marker) (AID 2282950); settings: HepG2 Attagene CIS-FACTORIAL M06 internal marker reporter; actives raise or lower the signal
Summary of the method: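 HepG2 liver cells, 24 h exposure. Reporter transcripts from transfected cis-element constructs quantified by RT-PCR/capillary electrophoresis fluorescence. Bidirectional curve fit against DMSO.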

[16] = target: Hypoxia-inducible factor 1-alpha (Homo sapiens) (UniProt Q16665); assay: ATG_HIF1a_CIS: Attagene CIS-FACTORIAL HepG2 Assay for human Hypoxia Inducible Factor 1 (HIF1A) (AID 2282951); settings: HepG2 Attagene cis-factorial HIF1a reporter transcription; actives raise or lower the signal
Chain of Hypoxia-inducible factor 1-alpha (Homo sapiens) (Q16665 whole entry, looked up): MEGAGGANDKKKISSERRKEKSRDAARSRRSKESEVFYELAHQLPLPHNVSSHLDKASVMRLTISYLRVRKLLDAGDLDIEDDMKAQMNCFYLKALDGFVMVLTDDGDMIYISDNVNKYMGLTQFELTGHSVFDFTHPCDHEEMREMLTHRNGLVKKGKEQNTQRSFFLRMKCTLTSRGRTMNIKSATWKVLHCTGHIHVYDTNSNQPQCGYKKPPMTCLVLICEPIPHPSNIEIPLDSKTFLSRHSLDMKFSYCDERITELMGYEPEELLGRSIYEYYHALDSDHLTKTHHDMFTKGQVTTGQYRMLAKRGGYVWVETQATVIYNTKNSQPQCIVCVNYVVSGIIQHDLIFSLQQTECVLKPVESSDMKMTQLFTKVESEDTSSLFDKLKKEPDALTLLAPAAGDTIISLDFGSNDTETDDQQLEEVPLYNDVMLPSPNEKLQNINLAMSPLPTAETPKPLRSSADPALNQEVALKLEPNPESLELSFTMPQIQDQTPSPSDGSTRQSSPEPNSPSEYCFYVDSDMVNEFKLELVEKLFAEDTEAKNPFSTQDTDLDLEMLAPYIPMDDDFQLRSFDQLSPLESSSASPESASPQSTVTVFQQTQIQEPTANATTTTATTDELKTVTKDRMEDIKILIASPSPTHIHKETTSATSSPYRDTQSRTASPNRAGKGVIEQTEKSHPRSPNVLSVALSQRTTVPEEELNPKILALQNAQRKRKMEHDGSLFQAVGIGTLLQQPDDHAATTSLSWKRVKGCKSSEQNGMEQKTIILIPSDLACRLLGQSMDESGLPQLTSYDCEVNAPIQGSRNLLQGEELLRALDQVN
Summary of the method: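 Dosed 24 h, transfected HepG2 cells yielded total RNA whose reporter transcripts were RT-PCR-amplified and sized by capillary electrophoresis using fluorescent labelling; DMSO defined baseline, with gain and loss of signal both fitted.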

[17] = target: Hepatocyte nuclear factor 6 (Homo sapiens) (UniProt Q9UBC0); assay: ATG_HNF6_CIS: Attagene CIS-FACTORIAL HepG2 Assay for human Hepatocyte Nuclear Factor 6 (HNF6) (AID 2282952); settings: HepG2 Attagene cis-factorial HNF6 reporter transcription; actives raise or lower the signal
Chain of Hepatocyte nuclear factor 6 (Homo sapiens) (Q9UBC0 whole entry, looked up, the tested form may be a part): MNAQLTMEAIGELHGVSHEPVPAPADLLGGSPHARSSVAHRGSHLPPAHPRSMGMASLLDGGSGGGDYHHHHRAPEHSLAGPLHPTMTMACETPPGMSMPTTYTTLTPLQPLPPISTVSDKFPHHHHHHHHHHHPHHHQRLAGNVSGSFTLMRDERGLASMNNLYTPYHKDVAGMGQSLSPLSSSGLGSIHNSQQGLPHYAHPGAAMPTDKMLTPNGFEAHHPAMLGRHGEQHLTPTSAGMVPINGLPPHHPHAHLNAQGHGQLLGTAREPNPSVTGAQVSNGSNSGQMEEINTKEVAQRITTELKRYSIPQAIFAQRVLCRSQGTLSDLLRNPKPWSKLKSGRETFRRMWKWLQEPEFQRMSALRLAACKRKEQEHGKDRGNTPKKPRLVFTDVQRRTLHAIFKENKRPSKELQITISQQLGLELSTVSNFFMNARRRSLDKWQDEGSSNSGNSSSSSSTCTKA
Summary of the method: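 Readout: fluorescent reporter-transcript fragments resolved by capillary electrophoresis after RT-PCR, reflecting endogenous factor activity in transfected HepG2. Exposure 24 h. Gain or loss of signal fitted bidirectionally against DMSO.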

[18] = target: Heat shock factor protein 1 (Homo sapiens) (UniProt Q00613); assay: ATG_HSE_CIS: Attagene CIS-FACTORIAL HepG2 Assay for human Heat Shock Transcription Factor 1 (HSE) (AID 2282953); settings: HepG2 HSE cis-reporter, Attagene RNA transcription; actives raise or lower the signal
Chain of Heat shock factor protein 1 (Homo sapiens) (Q00613 whole entry, looked up, the tested form may be a part): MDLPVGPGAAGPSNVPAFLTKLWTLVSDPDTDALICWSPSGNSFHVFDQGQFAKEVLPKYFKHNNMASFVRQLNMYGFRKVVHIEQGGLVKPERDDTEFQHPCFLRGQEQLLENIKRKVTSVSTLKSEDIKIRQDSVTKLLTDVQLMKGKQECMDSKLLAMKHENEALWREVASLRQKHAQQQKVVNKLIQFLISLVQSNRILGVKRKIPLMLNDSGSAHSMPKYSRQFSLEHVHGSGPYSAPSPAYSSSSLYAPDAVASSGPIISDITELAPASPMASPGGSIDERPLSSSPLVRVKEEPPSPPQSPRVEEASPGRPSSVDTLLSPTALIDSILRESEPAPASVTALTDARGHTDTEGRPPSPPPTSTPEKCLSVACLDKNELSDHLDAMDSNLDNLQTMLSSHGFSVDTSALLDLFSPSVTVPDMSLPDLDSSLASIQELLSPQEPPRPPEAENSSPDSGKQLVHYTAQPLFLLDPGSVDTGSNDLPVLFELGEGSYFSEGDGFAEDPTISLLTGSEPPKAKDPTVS
Summary of the method: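 Endogenous transcription factor activity captured via cis-promoter reporter units transfected into HepG2; treatment lasted 24 h. Fluorescence intensity of reporter fragments analysed with bidirectional curve fitting, DMSO baseline.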

[19] = ATG_MRE_CIS: Attagene CIS-FACTORIAL HepG2 Assay for human Metal Responsive Element (MRE) (AID 2282954); settings: HepG2 MRE cis-reporter transcription, Attagene multiplex; actives raise or lower the signal
Summary of the method: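 Endogenous MRE-dependent transcription read as reporter mRNA in transiently transfected human HepG2 cells at 24 h. RNA reverse-transcribed, PCR-amplified, labelled and resolved by capillary electrophoresis; gain or loss relative to DMSO.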

Measured: AC50

CC(C)N1C(=O)c2ccccc2NS1(=O)=O
inactive: all assays above

CC(C)Oc1cccc(NC(=O)c2ccccc2C(F)(F)F)c1
active: [6] 13.3 µM | [19] 28.7 µM
inactive: all other assays above

Cc1ccc(N=CN(C)C=Nc2ccc(C)cc2C)c(C)c1
inactive: all assays above

CCCCC(C#N)(Cn1cncn1)c1ccc(Cl)cc1 (stereo unspecified)
inactive: all assays above

CC(C)(C)C(=O)C(Oc1ccc(Cl)cc1)n1cncn1 (stereo unspecified)
active: [6] 20 µM
inactive: all other assays above

CCSC(=O)N1CCCCCC1
not listed: [12]
inactive: all other assays above

COC(=O)N(C(=O)N1CO[C@@]2(C(=O)OC)Cc3cc(Cl)ccc3C2=N1)c1ccc(OC(F)(F)F)cc1
active: [19] 2.11 µM
inactive: all other assays above

Cc1cnc(C2=NC(C)(C(C)C)C(=O)N2)c(C(=O)O)c1 (stereo unspecified)
inactive: all assays above

CCOc1nc(C(Cl)(Cl)Cl)ns1
not listed: [12]
inactive: all other assays above

CCOC(=O)C(C)OC(=O)c1cc(Oc2ccc(C(F)(F)F)cc2Cl)ccc1[N+](=O)[O-] (stereo unspecified)
active: [6] 34.1 µM
inactive: all other assays above

COC(=O)NS(=O)(=O)c1ccc(N)cc1
not listed: [18]
inactive: all other assays above

CC1(C)CON(Cc2ccccc2Cl)C1=O
active: [6] 50 µM
not listed: [12]
inactive: all other assays above

C=CCOC(=O)C(C)(C)OC(=O)c1cc(-n2c(=O)cc(C(F)(F)F)n(C)c2=O)ccc1Cl
inactive: all assays above

CCOP(=O)(OCC)Oc1nc(Cl)c(Cl)cc1Cl
active: [6] 39.1 µM
inactive: all other assays above

C=C(C)CN(CC)c1c([N+](=O)[O-])cc(C(F)(F)F)cc1[N+](=O)[O-]
active: [6] 31.2 µM
inactive: all other assays above
